Whole data set: some 33,000 sequences, median “normalized occupancy” near 0.075, cut for the highest 2% near 0.095. The entries come from a sample that favours the highest values as a whole.

Binding signal data for 172 sequences are collected here from paper PMC4242493, “Sequence specificity incompletely defines the genome-wide occupancy of Myc”.

MaxL homodimer, sequence (P61244 whole entry): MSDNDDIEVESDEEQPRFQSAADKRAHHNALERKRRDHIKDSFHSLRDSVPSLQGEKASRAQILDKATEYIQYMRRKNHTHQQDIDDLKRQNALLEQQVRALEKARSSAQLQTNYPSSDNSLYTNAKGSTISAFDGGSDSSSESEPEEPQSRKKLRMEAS

The test addresses MaxL homodimer (Homo sapiens, UniProt P61244 1-160). The test is described as follows: universal protein-binding microarray (PBM); PBS-based mixture, 10 nM His-tagged protein dimer, 2% milk, 200 ng/uL BSA, 50 ng/uL salmon testes DNA, 0.02% TX-100; detection with Alexa 488 anti-His antibody;; high values mean tight binding. Particulars: protein: recombinant; tags: C-terminal His-tag (pET21a); chain copies: 2; dsDNA, one strand shown. In short, it runs like this: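 His-tagged protein dimer at 10 nM was incubated on Agilent 4 x 44 K arrays with the 'all 10-mer' universal design. Bound protein was tagged with 10 ng/μL fluorophore-conjugated anti-His antibody, and arrays were scanned on a GenePix 4400A. Binding occupancy for each 8-mer is its fluorescence intensity normalised to the highest-ranked 8-mer's intensity.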
Take ACACATGT: the binding signal worked out at 0.127 normalized occupancy. Turning to CACGCACA, the binding signal worked out at 0.0923 normalized occupancy.

In the case of AAAAGGGA, the binding signal came out at 0.0725 normalized occupancy. As to CATCCCAG, the binding signal is 0.0743 normalized occupancy. AGCGTGCC: the binding signal amounted to 0.0969 normalized occupancy.

With CCACCTGA, the binding signal amounted to 0.099 normalized occupancy. CTATTAAC: the binding signal came to 0.0779 normalized occupancy. The value for AGTCACAA was 0.0805 normalized occupancy; that for CTGGCACA was 0.0744 normalized occupancy; that for AGGTTCTA was 0.0755 normalized occupancy. In the case of AATGTACG, the binding signal was found to be 0.0761 normalized occupancy. The value for CTGTCGTA was 0.0747 normalized occupancy. As for CACGTGAA, the binding signal was 0.231 normalized occupancy. With CAATAACA, the binding signal stood at 0.0785 normalized occupancy. The figure for CGGGTGGC is 0.0775 normalized occupancy; for AAAGCATA it is 0.0783 normalized occupancy. As for CCCGTGGC, the binding signal worked out at 0.0811 normalized occupancy. The figure for CTCATTCC is 0.0776 normalized occupancy.

For AATAACGT, the binding signal was determined as 0.0823 normalized occupancy.

GCGTGAGC: the binding signal was 0.091 normalized occupancy. As for CATGCTGC, the binding signal was 0.122 normalized occupancy. Turning to ACGCTGAC, the binding signal amounted to 0.0735 normalized occupancy. ACACGGCC: the binding signal came to 0.0719 normalized occupancy.

Turning to GCGTGTCC, the binding signal was found to be 0.0957 normalized occupancy.

Regarding CCATGCGC, the binding signal came out at 0.121 normalized occupancy. Consider CACGGGGA, for which the binding signal was determined as 0.0894 normalized occupancy.

Take ACCACAGG: the binding signal was 0.0732 normalized occupancy. As to ATGAGCCC, the binding signal turned out to be 0.0757 normalized occupancy.

ACATGGCA: the binding signal stood at 0.0904 normalized occupancy. Consider AATGTGCA, for which the binding signal stood at 0.0888 normalized occupancy.

As to CCGTGGCG, the binding signal stood at 0.0765 normalized occupancy. On to TCACATGA, for which the binding signal stood at 0.109 normalized occupancy. Take CCTTAGGC: the binding signal was 0.0728 normalized occupancy.

Consider CTTTACCA, for which the binding signal amounted to 0.0764 normalized occupancy.

As to TACACGTA, the binding signal is 0.083 normalized occupancy. Regarding AGCTACAA, the binding signal came out at 0.0722 normalized occupancy. The figure for AGTCACGG is 0.0774 normalized occupancy. With CATTAAGA, the binding signal came out at 0.0765 normalized occupancy. Turning to CAAAATTG, the binding signal was determined as 0.0748 normalized occupancy. In the case of GATCATGC, the binding signal was determined as 0.101 normalized occupancy. The value for AGTGTATC was 0.0882 normalized occupancy; that for AGCATTTC was 0.0792 normalized occupancy. For the sequence AATCACGC, the binding signal is 0.0974 normalized occupancy. Regarding ATCGCGTG, the binding signal amounted to 0.127 normalized occupancy.

Consider ATGTGCGC, for which the binding signal came out at 0.0928 normalized occupancy. CCGCATTC: the binding signal was determined as 0.072 normalized occupancy. The value for ACATCCCG was 0.0795 normalized occupancy; that for CACATGTG was 0.216 normalized occupancy. As for AGCGTTGG, the binding signal amounted to 0.0764 normalized occupancy. Regarding GATGTGTA, the binding signal stood at 0.0848 normalized occupancy. AAGCATTG: the binding signal turned out to be 0.0783 normalized occupancy. Turning to CTCCACCA, the binding signal amounted to 0.075 normalized occupancy.

Turning to GGATTTGA, the binding signal is 0.0761 normalized occupancy.

CAGTAGAA: the binding signal came to 0.0771 normalized occupancy.

For ATAGCGAA, the binding signal turned out to be 0.0727 normalized occupancy.

As to ATACGAGG, the binding signal stood at 0.084 normalized occupancy. In the case of CACAGTCA, the binding signal was 0.0797 normalized occupancy. Turning to ACACGTTA, the binding signal was 0.118 normalized occupancy. As for ACGTACAG, the binding signal amounted to 0.0776 normalized occupancy. The value for CGACATGC was 0.0992 normalized occupancy; that for CACGCACC was 0.0913 normalized occupancy.

In the case of CCTGTGAG, the binding signal came to 0.0762 normalized occupancy.

As to CGGCATCC, the binding signal is 0.078 normalized occupancy. AAGTGCAC: the binding signal was 0.0774 normalized occupancy. As for ACCTCGTG, the binding signal was 0.156 normalized occupancy. Regarding CCGTGTTC, the binding signal came to 0.0725 normalized occupancy. Regarding AAACCACA, the binding signal was 0.0814 normalized occupancy.

As to CTTGATGA, the binding signal was found to be 0.0755 normalized occupancy.

Turning to CCACGAGG, the binding signal worked out at 0.182 normalized occupancy. For ACTACTAT, the binding signal stood at 0.0796 normalized occupancy. GGTGCAAA: the binding signal is 0.0755 normalized occupancy.

As for ACATATCC, the binding signal is 0.0835 normalized occupancy. TAGTTTGA: the binding signal is 0.0723 normalized occupancy.

In the case of ACACGCAA, the binding signal is 0.087 normalized occupancy. On to CAACTATG, for which the binding signal turned out to be 0.0846 normalized occupancy.

As to TCTTGTAA, the binding signal amounted to 0.0718 normalized occupancy.

For CCCATGAC, the binding signal worked out at 0.0853 normalized occupancy.

As for CCATGACC, the binding signal was 0.0831 normalized occupancy. Consider ATCCCCCC, for which the binding signal stood at 0.0808 normalized occupancy. For the sequence AGGGCATA, the binding signal came to 0.0779 normalized occupancy. As to AGTGACCA, the binding signal turned out to be 0.0753 normalized occupancy.

Turning to CAGAAGAC, the binding signal was determined as 0.0718 normalized occupancy.

Turning to CTAGGAGA, the binding signal was determined as 0.0761 normalized occupancy. CCACGTTC: the binding signal was determined as 0.0913 normalized occupancy. Take ATGAGTAC: the binding signal turned out to be 0.0839 normalized occupancy.

Regarding GCTTAGAC, the binding signal came out at 0.0762 normalized occupancy. In the case of CATGAGGC, the binding signal amounted to 0.109 normalized occupancy.

Regarding ATGTGTCA, the binding signal came to 0.101 normalized occupancy. On to TCACATAA, for which the binding signal turned out to be 0.0812 normalized occupancy. For the sequence GCATGACA, the binding signal was 0.088 normalized occupancy. Regarding CCATGCAA, the binding signal came out at 0.0895 normalized occupancy. For CACACGAG, the binding signal is 0.0978 normalized occupancy.

As for ACATGGTA, the binding signal was found to be 0.104 normalized occupancy. The figure for CCATGTAC is 0.086 normalized occupancy; for CTTCACCA it is 0.085 normalized occupancy. Consider CAATGCGA, for which the binding signal was 0.0774 normalized occupancy.

With ACATGAGA, the binding signal came out at 0.0971 normalized occupancy. The value for CCAGGGGA was 0.0742 normalized occupancy. CCACGACG: the binding signal was 0.0811 normalized occupancy.

Take AAACGTAC: the binding signal worked out at 0.074 normalized occupancy. On to ATTCATAA, for which the binding signal was 0.0836 normalized occupancy. With ACCCGTCA, the binding signal amounted to 0.0779 normalized occupancy. As for CTCGTGAC, the binding signal worked out at 0.104 normalized occupancy. Regarding CACATGCA, the binding signal amounted to 0.138 normalized occupancy. The value for TACGCTGA was 0.0736 normalized occupancy; that for ACCGCTAC was 0.0748 normalized occupancy; that for ATAGCGTC was 0.0734 normalized occupancy.

As to CTGGTTAC, the binding signal turned out to be 0.0749 normalized occupancy. As to GTTGAGAA, the binding signal amounted to 0.076 normalized occupancy. For the sequence GAGTGATA, the binding signal came to 0.0802 normalized occupancy.

As for CAAATGTG, the binding signal amounted to 0.0879 normalized occupancy.

For the sequence CCACGTAG, the binding signal came out at 0.0817 normalized occupancy. Consider TACCTTAA, for which the binding signal was 0.072 normalized occupancy.

On to CCTTAACC, for which the binding signal was 0.0754 normalized occupancy. AATGCTAC: the binding signal worked out at 0.0772 normalized occupancy. As for ATCGTGTC, the binding signal was 0.0864 normalized occupancy. Turning to CATGGGGG, the binding signal worked out at 0.0995 normalized occupancy. ACATGCTC: the binding signal is 0.106 normalized occupancy. Regarding AACGTGAA, the binding signal turned out to be 0.0849 normalized occupancy.

Take CCACATTC: the binding signal was found to be 0.0852 normalized occupancy. On to ATTCCATC, for which the binding signal was 0.0772 normalized occupancy.

For AACGTGAG, the binding signal turned out to be 0.0854 normalized occupancy.

With ACCCCCCA, the binding signal is 0.0865 normalized occupancy.

For the sequence CCACGCAC, the binding signal was 0.0964 normalized occupancy. With GCGCACGA, the binding signal came to 0.093 normalized occupancy.

Turning to GATGTGGC, the binding signal is 0.0839 normalized occupancy. With ATGGGAGC, the binding signal turned out to be 0.0768 normalized occupancy. Regarding CAGGTGCG, the binding signal stood at 0.0849 normalized occupancy. AATGCGCG: the binding signal was 0.0754 normalized occupancy.

Regarding CACCCATA, the binding signal is 0.0892 normalized occupancy. Take CATGCGTA: the binding signal came out at 0.122 normalized occupancy. As to CCATATGG, the binding signal worked out at 0.123 normalized occupancy. Take CCCCTAAC: the binding signal was 0.0774 normalized occupancy. For CTTTCTGC, the binding signal stood at 0.0723 normalized occupancy.

On to CATGTGGG, for which the binding signal is 0.144 normalized occupancy.

In the case of ACCACACT, the binding signal came to 0.0849 normalized occupancy. With CACGCTGG, the binding signal was 0.113 normalized occupancy. With ACTGTGAT, the binding signal turned out to be 0.0734 normalized occupancy. As for TGATGGCA, the binding signal came out at 0.08 normalized occupancy. As for TCGTGACA, the binding signal turned out to be 0.0851 normalized occupancy. On to AGGTGCAT, for which the binding signal was 0.0863 normalized occupancy. Turning to AAAGAGCA, the binding signal is 0.0761 normalized occupancy. The figure for CGCGCACA is 0.0822 normalized occupancy. Turning to ACGCGTGC, the binding signal is 0.13 normalized occupancy. Regarding ACGTGCTG, the binding signal worked out at 0.0935 normalized occupancy. In the case of CATACGGG, the binding signal came to 0.0812 normalized occupancy. Turning to GCACATAC, the binding signal is 0.0803 normalized occupancy.

Regarding AACGTATA, the binding signal worked out at 0.0869 normalized occupancy. Take AAACACGA: the binding signal was found to be 0.0848 normalized occupancy.

As for ATGTGTTG, the binding signal stood at 0.0905 normalized occupancy. On to CACGCGAG, for which the binding signal is 0.111 normalized occupancy. For CGTTTAGA, the binding signal amounted to 0.0747 normalized occupancy. Consider ACATGTTG, for which the binding signal came out at 0.11 normalized occupancy. Take ACATGGGG: the binding signal came out at 0.101 normalized occupancy. Regarding GATGTAGA, the binding signal was 0.0799 normalized occupancy. For the sequence GATGAGGC, the binding signal is 0.0786 normalized occupancy. Regarding AACGTGTA, the binding signal is 0.11 normalized occupancy. For AACGCGCG, the binding signal stood at 0.0803 normalized occupancy. Consider ACTTGACA, for which the binding signal came out at 0.0819 normalized occupancy. As to ATTGTTAA, the binding signal was determined as 0.0765 normalized occupancy.

For AGTTTTTG, the binding signal came out at 0.0729 normalized occupancy.

As for CATGTGAA, the binding signal worked out at 0.127 normalized occupancy. In the case of ATTACCTA, the binding signal is 0.0784 normalized occupancy. The figure for TATATGCA is 0.0896 normalized occupancy; for AACACGTC it is 0.0786 normalized occupancy. The value for AGTTTACA was 0.0773 normalized occupancy; that for CGTGGTAG was 0.089 normalized occupancy. The figure for CACGTGGA is 0.768 normalized occupancy.

As to CGTGAAGA, the binding signal worked out at 0.0801 normalized occupancy. Regarding CCGTGGGA, the binding signal stood at 0.0775 normalized occupancy. Consider AGGCGTTC, for which the binding signal stood at 0.0755 normalized occupancy.

With CACAGCAA, the binding signal stood at 0.0762 normalized occupancy.
